Screening data from PubChem BioAssay.
A selection: hits, their analogues and other compounds. The true share with any hit is near 4.6%.
DAX1 inh-1: inhibitors of human orphan nuclear receptor DAX1 (NR0B1) | P51843 | HEK293 Gal4-DAX1 luciferase reporter, luminescence | inhibition, % at 6.75 µM | 0.99% of 340,000 active | AID 504766;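 active = inhibition above the mean over all tested compounds plus 3 SD, cut at about 4.2% in these data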;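 also: 0% = DAX1-transfected cells with DMSO and 100% = empty-vector control cells with DMSO; inhibition shows as a rise in luminescence from relieved DAX1 repression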
Wee1 degr inh: inhibitors of human Wee1 degradation; P30291; HeLa Luc-Wee1K328M stability, luciferase luminescence; 100% = proteasome inhibitor MG132 effect; reporter increase, % at 5 µM; 1.2% of 220,000 active; AID 1321;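 active = activation above the mean of all tested compounds plus 3 SD, set per screening run, cut at about 8.8% in these data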;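 also: cells exposed to compound for 20 h before luminescence read; 0% = DMSO alone and 100% = MG132 at 30 µM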
ssDAF12 agonist: activates DAF-12 receptor from parasite S. stercoralis | HEK293 ssDAF-12/GRIP1 lit1-tk-luc reporter, luminescence; % of 3 µM dafachronic acid response | activation, % at 6.8 µM | 1% of 370,000 active;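 active = activation above the mean over all tested compounds plus 3 SD, cut at about 0.9% in these data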;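 also: 0% = DMSO-only wells and 100% = 3 µM delta7-dafachronic acid wells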
hcDAF-12 act: activates DAF-12 receptor from parasite H. contortus; activation, % at 6.8 µM; AID 652067; HEK293 hcDAF-12 lit1-tk-luc reporter, luminescence; 0% DMSO, 100% Δ7-dafachronic acid; 1.4% of 370,000 active;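 active = activation above the mean of all tested compounds plus 3 SD, cut at about 5.5% in these data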;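 also: 100% = response to 3 µM Δ7-dafachronic acid high control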
DAX1 inh-2: inhibitors of DAX1 repression of SF-1 activated StAR promoter. 1.1% of 370,000 active. inhibition, % at 6.8 µM. HEK293T StAR-luciferase reporter, SF-1/DAX-1 repression relief;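 active = inhibition above the mean over all tested compounds plus 3 SD, cut at about 3.6% in these data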;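 also: 0% = DAX-1 cells with DMSO and 100% = cells lacking DAX-1 with DMSO; higher inhibition means more luminescence from relief of DAX-1 repression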
hgDAF-12 ag: hgDAF-12 agonism, primary luciferase screen; HEK293 GAL4-hgDAF12 UAS-luciferase reporter, agonist luminescence; normalized to butyrate control; 1.8% of 370,000 active; activation, % at 6.8 µM; AID 687014;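 active = activation above a cutoff set at the mean of all screened compounds plus 3 SD, cut at about 10% in these data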;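 also: 0% = DMSO wells and 100% = sodium butyrate wells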
DAX1 conf: confirmation of human DAX1 (NR0B1) inhibitors; 87% of 2,400 active; inhibition, % at 6.8 µM; HEK293T StAR-promoter luciferase reporter, SF-1/DAX-1 repression; shares compounds with DAX1 inh-2;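 active = inhibition above the average of every tested compound plus 3 SD, cut at about 3.8% in these data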;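 also: 0% = DAX-1 cells with DMSO and 100% = no DAX-1 control cells with DMSO; active compounds raise luminescence by relieving repression of the StAR reporter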
SF1 mutant ctr: nonselective inhibitor or artifact in SF-1 mutant DAX1 counter-screen. shares compounds with DAX1 inh-2. HEK293 StAR-luciferase, SF-1 AF2 mutant, luminescence. inhibition, % at 6.8 µM. 78% of 2,400 active;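 active = inhibition above the mean of all tested compounds plus 3 SD, cut at about 3% in these data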;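 also: 0% = DAX-1 transfected cells with DMSO and 100% = cells without DAX-1 with DMSO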
LXRb hcDAF ctr: counter-screen for hcDAF-12 agonists: agonists of human LXR-beta | HEK293 Gal4-LXR tk-luc reporter, luminescence, 24 h; normalized: DMSO 0%, positive control 100% | 3,400 tested, under 10 active | activation, % at 6.8 µM | AID 743027 | shares compounds with hcDAF-12 act;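 active = mean percent activation of the reporter above a cutoff set as the average over tested compounds plus their standard deviation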
Target sequence (P55055 whole entry, looked up, the tested form may be a part): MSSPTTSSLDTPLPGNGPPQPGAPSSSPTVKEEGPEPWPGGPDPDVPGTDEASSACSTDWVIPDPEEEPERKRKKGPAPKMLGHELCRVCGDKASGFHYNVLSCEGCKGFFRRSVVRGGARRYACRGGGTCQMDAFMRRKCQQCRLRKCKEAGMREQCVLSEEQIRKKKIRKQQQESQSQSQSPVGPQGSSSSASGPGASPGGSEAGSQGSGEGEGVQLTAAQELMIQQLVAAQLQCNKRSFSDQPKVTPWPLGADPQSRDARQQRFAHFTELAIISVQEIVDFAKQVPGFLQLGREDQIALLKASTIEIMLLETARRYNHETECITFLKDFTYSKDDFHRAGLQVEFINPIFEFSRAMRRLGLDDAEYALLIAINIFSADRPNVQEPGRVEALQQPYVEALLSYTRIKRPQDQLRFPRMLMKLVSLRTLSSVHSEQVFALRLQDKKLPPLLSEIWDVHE
hcDAF12 ag: confirmation of H. contortus DAF-12 agonists; shares compounds with hcDAF-12 act; activation, % at 6.8 µM; HEK293 hcDAF-12 lit1-tk-luc reporter, luminescence; % of Δ7-dafachronic acid response; 61% of 3,400 active;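 active = mean activation across triplicate tests above the threshold derived from the earlier primary screen, cut at about 5.5% in these data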;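 also: 0% = DMSO only wells and 100% = 3 µM Δ7-dafachronic acid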
Starred values were filed as active, the others as inactive.

O=C(Nc1ccccn1)c1sc2cccc(F)c2c1Cl was read as DAX1 inh-1 3, Wee1 degr inh -1, ssDAF12 agonist 1.1*, hcDAF-12 act 14*, DAX1 inh-2 8.4*, hgDAF-12 ag 19*, DAX1 conf 8.5*, SF1 mutant ctr 3, LXRb hcDAF ctr 2 and hcDAF12 ag 18*.
Screening c1ccc(-c2noc(-c3cccc4ccccc34)n2)nc1 returned DAX1 inh-1 -1, Wee1 degr inh 9.1*, ssDAF12 agonist 3.0*, hcDAF-12 act 18*, DAX1 inh-2 5.5*, hgDAF-12 ag 13*, DAX1 conf 12*, SF1 mutant ctr 4.6*, LXRb hcDAF ctr 2 and hcDAF12 ag 20*.
`CC1(C(=O)NCc2ccccc2)CN(S(C)(=O)=O)CC(=O)N1Cc1cccc(C(F)(F)F)c1` (configuration not stated) gave ssDAF12 agonist -1, hcDAF-12 act 0, DAX1 inh-2 1 and hgDAF-12 ag 3.
For O=C(CSc1ccccc1)NCCc1ccc(F)cc1 the results were DAX1 inh-1 1, ssDAF12 agonist -1, hcDAF-12 act -1, DAX1 inh-2 0 and hgDAF-12 ag 2.
`O=C(/C=C\Nc1ccccn1)c1ccccc1` gave DAX1 inh-1 -2, Wee1 degr inh -1, ssDAF12 agonist 1, hcDAF-12 act 12*, DAX1 inh-2 5.3*, hgDAF-12 ag 9, DAX1 conf 10.0*, SF1 mutant ctr 1, LXRb hcDAF ctr 1 and hcDAF12 ag 9.7*.
COc1cc(N/N=C/c2ccc(N(C)C)cc2)ncn1 was read as DAX1 inh-1 -2, Wee1 degr inh 4, ssDAF12 agonist 1, hcDAF-12 act 11*, DAX1 inh-2 10*, hgDAF-12 ag 12*, DAX1 conf 12*, SF1 mutant ctr 4.3*, LXRb hcDAF ctr 2 and hcDAF12 ag 8.4*.
O=C(OCc1nc2ccccc2s1)c1ccco1 was read as DAX1 inh-1 1, Wee1 degr inh 1, ssDAF12 agonist 1, hcDAF-12 act 9.1*, DAX1 inh-2 4.9*, hgDAF-12 ag 11*, DAX1 conf 7.4*, SF1 mutant ctr 4.7*, LXRb hcDAF ctr 1 and hcDAF12 ag 8.6*.
`Cc1ccc(C(=O)COC(=O)CNC(=O)c2ccc(N3C(=O)c4ccccc4C3=O)cc2)cc1C` gave DAX1 inh-1 1, Wee1 degr inh 1, ssDAF12 agonist -1, hcDAF-12 act 1, DAX1 inh-2 0 and hgDAF-12 ag 0.
`Cc1cc(C)c2nc(NC(=O)c3ccco3)sc2c1` gave DAX1 inh-1 0, ssDAF12 agonist 1.0*, hcDAF-12 act 6.6*, DAX1 inh-2 19*, hgDAF-12 ag 10, DAX1 conf 13*, SF1 mutant ctr 3, LXRb hcDAF ctr 2 and hcDAF12 ag 9.2*.
COc1ccc(C(=O)N=c2sc3ccccc3n2C)cc1 was read as DAX1 inh-1 4.7*, Wee1 degr inh 3, ssDAF12 agonist 2.8*, hcDAF-12 act 13*, DAX1 inh-2 5.8*, hgDAF-12 ag 16*, DAX1 conf 11*, SF1 mutant ctr 7.0*, LXRb hcDAF ctr 2 and hcDAF12 ag 19*.
Screening O=C(Nc1nc2ccccc2[nH]1)c1ccc(F)cc1 returned DAX1 inh-1 -2, Wee1 degr inh -3, ssDAF12 agonist 1.2*, hcDAF-12 act 8.0*, DAX1 inh-2 5.3*, hgDAF-12 ag 13*, DAX1 conf 14*, SF1 mutant ctr 8.9*, LXRb hcDAF ctr 1 and hcDAF12 ag 5.
For COCCCN1C(=O)C(CC(=O)NCCCN(C)C)CC(C(=O)N2CCOCC2)=C1C (configuration not stated) the results were ssDAF12 agonist -1, hcDAF-12 act 1, DAX1 inh-2 1 and hgDAF-12 ag -2.
For Cn1c(=NC(=O)COc2ccccc2)sc2ccccc21 the results were DAX1 inh-1 4.7*, Wee1 degr inh 0, ssDAF12 agonist 0, hcDAF-12 act 7.9*, DAX1 inh-2 4.7*, hgDAF-12 ag 13*, DAX1 conf 7.5*, SF1 mutant ctr 5.1*, LXRb hcDAF ctr 0 and hcDAF12 ag 3.
`Cc1ccc(-c2nc3cnccn3c2Nc2ccccc2)o1` gave DAX1 inh-1 1, ssDAF12 agonist -1, hcDAF-12 act -1, DAX1 inh-2 3 and hgDAF-12 ag 7.
Screening COc1ccc(CC(N)c2csc(Nc3nncc4ccccc34)n2)cc1 (configuration not stated) returned ssDAF12 agonist 0, hcDAF-12 act -1, DAX1 inh-2 2 and hgDAF-12 ag 3.
CCOc1ccc(NC(=O)CN(C)C(=O)c2ccc(OCC(=O)N3CCOCC3)c(OC)c2)cc1OCC was read as DAX1 inh-1 1, ssDAF12 agonist -1, hcDAF-12 act -1, DAX1 inh-2 1 and hgDAF-12 ag -1.
Screening O=C(N/N=C/C=C\c1cccc([N+](=O)[O-])c1)c1ccccn1 returned DAX1 inh-1 2, Wee1 degr inh 0, ssDAF12 agonist -1, hcDAF-12 act 3, DAX1 inh-2 1 and hgDAF-12 ag 5.
Screening CCOC(=O)C1CCCN(C(=O)CCc2nnc(-c3ccc(C(C)=O)s3)o2)C1 (configuration not stated) returned DAX1 inh-1 4, ssDAF12 agonist 0, hcDAF-12 act 6.8*, DAX1 inh-2 5.5*, hgDAF-12 ag 13*, DAX1 conf 5.8*, SF1 mutant ctr 5.9*, LXRb hcDAF ctr 1 and hcDAF12 ag 6.1*.
Screening O=C(/C=C/Nc1cccc(O)c1)c1ccccc1 returned DAX1 inh-1 -2, Wee1 degr inh 1, ssDAF12 agonist 0, hcDAF-12 act 7.0*, DAX1 inh-2 6.6*, hgDAF-12 ag 7, DAX1 conf 13*, SF1 mutant ctr 6.0*, LXRb hcDAF ctr 2 and hcDAF12 ag 13*.
